Test results published in PubChem BioAssay (NCATS).
Inconclusive results are not listed. Calls of active or inactive are those of the source. Calls come from the whole dose curve; as a rule, active = well fitted inhibition curve with a large enough effect; inconclusive = small, poorly fitted or top-dose-only effect; inactive = flat fitted curve, though single readings scatter.

Legend:
Experiment in all cases: qHTS profiling for inhibitors of Plasmodium falciparum proliferation (AID 504749); note: nearly all actives have a fitted effect of over 60% in size
Details in all cases: P. falciparum in erythrocytes, SYBR Green DNA, 72 h; series mostly up to 28.7 µM
CP256 = system: CP256
Procedure, shortened: (§1)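 Parasite proliferation within erythrocytes, 72 h exposure. Endpoint: SYBR Green I fluorescence after overnight lysis at room temperature. Controls: 0.29 uM artemisinin, DMSO.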

CP260 = system: CP260
Procedure, shortened: as §1

CP265 = system: CP265
Procedure, shortened: as §1

CP266 = system: CP266
Procedure, shortened: as §1

CP268 = system: CP268
Procedure, shortened: as §1

CP269 = system: CP269
Procedure, shortened: as §1

CP286 = system: CP286
Procedure, shortened: as §1

CP291 = system: CP291
Procedure, shortened: as §1

CP297 = system: CP297
Procedure, shortened: as §1

CP305 = system: CP305
Procedure, shortened: as §1

CP315 = system: CP315
Procedure, shortened: as §1

CP325 = system: CP325
Procedure, shortened: as §1

CP329 = system: CP329
Procedure, shortened: as §1

CP335 = system: CP335
Procedure, shortened: as §1

DFO2036 = system: DFO2036
Procedure, shortened: as §1

DIV14 = system: DIV14
Procedure, shortened: as §1

DIV17 = system: DIV17
Procedure, shortened: as §1

DIV30 = system: DIV30
Procedure, shortened: as §1

Dd2 = system: Dd2
Procedure, shortened: as §1

ECU = system: ECU
Procedure, shortened: as §1

FAB9 = system: FAB9
Procedure, shortened: as §1

GB4 = system: GB4
Procedure, shortened: as §1

HB3 = system: HB3
Procedure, shortened: as §1

ICS = system: ICS
Procedure, shortened: as §1

N140 = system: N140
Procedure, shortened: as §1

P93_24 = system: P93_24
Procedure, shortened: as §1

P94_40 = system: P94_40
Procedure, shortened: as §1

PAD = system: PAD
Procedure, shortened: as §1

PC15 = system: PC15
Procedure, shortened: as §1

PC49 = system: PC49
Procedure, shortened: as §1

SC27B = system: SC27B
Procedure, shortened: as §1

TAB109 = system: TAB109
Procedure, shortened: as §1

TAB113 = system: TAB113
Procedure, shortened: as §1

TAB165 = system: TAB165
Procedure, shortened: as §1

Measured: Potency
Potency is the fitted concentration of half-maximal effect.

CO[C@H]1/C=C/O[C@@]2(C)Oc3c(C)c(O)c4c(O)c(c(/C=N\N5CCN(C6CCCC6)CC5)c(O)c4c3C2=O)NC(=O)/C(C)=C\C=C\[C@H](C)[C@H](O)[C@@H](C)[C@@H](O)[C@@H](C)[C@H](OC(C)=O)[C@@H]1C
active: CP256 2820 nM | CP260 1000 nM | CP265 1260 nM | CP266 6010 nM | CP268 3790 nM | CP269 3380 nM | CP286 2240 nM | CP291 4260 nM | CP297 1690 nM | CP305 4780 nM | CP315 4780 nM | CP325 4780 nM | CP329 4780 nM | CP335 1350 nM | DFO2036 1410 nM | DIV14 675 nM | DIV17 601 nM | DIV30 849 nM | Dd2 447 nM | ECU 199 nM | FAB9 10000 nM | GB4 1070 nM | HB3 794 nM | ICS 112 nM | N140 141 nM | P93_24 355 nM | P94_40 224 nM | PAD 199 nM | PC15 794 nM | PC49 708 nM | SC27B 251 nM | TAB109 1260 nM | TAB113 282 nM | TAB165 158 nM
